The values below come from PubChem BioAssay AID431 (Sanford-Burnham Center for Chemical Genomics, 2006).

SMILES strings stand for the structures. The whole screen tested about 63,000 compounds, of which about 1,100 (1.7%) were called active.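 Rule for the calls: active = compounds whose percent cytotoxicity in the single-dose primary screen, scaled between solvent and toxic-drug controls, exceeds 50; inactive = the rest.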 Shown is part of a subset that was picked to be rich in actives. Entries with a potency or affinity are not part of this list.

A short description of this assay: viability loss of HPDE-C7K cells – cell-based, fluorescence, HTS, primary screen (AID 431).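 Note: 0% = DMSO solvent wells and 100% = doxorubicin-treated wells.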 The note with it: HPDE-C7K KRASV12 cells, Alamar Blue viability, 48 h; at 10 µM; hits give high values. For orientation: Alamar Blue is a resazurin reagent that responds to reducing activity.
For the compound `O=C(NCc1ccccc1)N1CCN(c2ccc(Cl)c(Cl)c2)CC1`, the cytotoxicity was -1.9% (inactive).

Regarding `COc1ccc(CCNC(=O)c2nonc2N)cc1OC`, the cytotoxicity was 0.1% (inactive).

On to `O=C(COc1ccc(Cl)cc1)NCc1nnc(SCC(=O)Nc2ccccc2)o1`, for which the cytotoxicity is -7.7% (inactive). For the compound `CCOc1cc2nc(-c3ccc(OC)c(OC)c3)nc(N3CCOCC3)c2cc1OC`, the cytotoxicity was 74.8% (active). Then `CCCn1c(NCc2ccco2)nc2ccccc21`, with -3.7% (inactive); and `CC(=O)Nc1ccc(NC(=O)c2ccccc2F)cc1`, with 8.8% (inactive). Then `CCOc1cc(NC(=O)c2ccccn2)c(OCC)cc1NC(=O)CC(C)C`, with 9.9% (inactive); and `N=c1n(CCN2CCCC2)c2ccccc2n1CC(O)c1ccco1` (stereo unspecified), with -3.9% (inactive).

Take `CCOc1ccc(-c2nnn(CC(=O)NCc3ccco3)n2)cc1`: the cytotoxicity is 0.2% (inactive). Then `CCOC(=O)c1[nH]c2ccccc2c1NC(=O)CN1CCCCC1`, with -11.1% (inactive).

`CCOC(=O)c1[nH]c2c(c1C)C(=O)CC(c1ccco1)C2` (stereo unspecified): the cytotoxicity is 59.2% (active). For `Nc1c(C(=O)OCC2CCCO2)c2nc3ccccc3nc2n1C1CCCCC1` (stereo unspecified), the cytotoxicity was -9.6% (inactive). Then `CCOC(=O)N1CCC(N2CCN(S(=O)(=O)CC)CC2)CC1`, with 3.6% (inactive); and `O=CN1Cc2[nH]c3ccccc3c2N(c2ccc(Cl)cc2)C1=O`, with -0.4% (inactive).

For the compound `O=C(CN1C(=O)NC2(CCCc3ccccc32)C1=O)N1CCc2ccccc2C1` (stereo unspecified), the cytotoxicity was -21.3% (inactive). Then `O=C1c2ccccc2NC(c2ccccc2)N1Cc1ccco1` (stereo unspecified), with -5.8% (inactive); and `CC(=O)O[C@H]1C(=O)[C@]2(C)[C@H]([C@H](OC(=O)c3ccccc3)[C@]3(O)C[C@H](OC(=O)[C@H](O)[C@@H](NC(=O)c4ccccc4)c4ccccc4)C(C)=C1C3(C)C)[C@]1(OC(C)=O)CO[C@@H]1C[C@@H]2O`, with 67.2% (active); and `COc1ccc(/C=N/n2cc(-c3ccc(OC)cc3)nc2N)cc1`, with 3.7% (inactive). Then `CCc1noc(C)c1C(=O)Nc1sc(C(=O)N(C)C)c(C)c1C(=O)OC`, with 2.3% (inactive). As for `c1csc(C2C3=C(Nc4ncnn42)c2ccccc2OC3)c1` (stereo unspecified), the cytotoxicity is 8.9% (inactive). On to `COc1cc(NS(=O)(=O)c2ccc(OC)c(C)c2C)c(OC)cc1Cl`, for which the cytotoxicity is 64.1% (active).

Take `CCC(C)(C)NC(=O)C(c1cccn1C)N(C(=O)Cn1nnc2ccccc21)c1ccc(OC)cc1` (stereo unspecified): the cytotoxicity was 41.6% (inactive). On to `Nc1c(C(=O)NCCN2CCOCC2)c2nc3ccccc3nc2n1CCc1ccccc1`, for which the cytotoxicity was 18.1% (inactive). For the compound `COc1cc(CC(=O)Oc2ccc3c(c2)OCO3)cc(OC)c1OC`, the cytotoxicity is 27.3% (inactive). Consider `COCCn1c(C)cc(C(=O)CSc2nnc(-c3cccnc3)n2-c2ccccc2F)c1C`, for which the cytotoxicity is -8% (inactive). Then `CCO/C=N/c1c(C#N)c(CC#N)nn1-c1ccccc1`, with -4.3% (inactive); and `COc1ccc(-n2c(NC(=O)c3ccco3)c(C#N)c3nc4ccccc4nc32)cc1`, with 9.7% (inactive); and `CC1Cc2ccccc2N1S(=O)(=O)c1ccc2c(c1)n(C)c(=O)c(=O)n2C` (stereo unspecified), with 2.9% (inactive). Then `Oc1c(CN2CCc3ccccc3C2)cc(Cl)c2cccnc12`, with -1.6% (inactive); and `O=C(Nc1ccc(Cl)cc1)c1cc2nc(-c3ccco3)cc(C(F)(F)F)n2n1`, with 69.4% (active). Regarding `CC(=O)c1sc(NC(=O)C=C(C)C)nc1C`, the cytotoxicity is -0.4% (inactive). `CC(CC1C(C#N)=C(N)OC2=C1C(=O)CCC2)c1ccccc1` (stereo unspecified): the cytotoxicity is -2.7% (inactive). For the compound `CC(C)(C)NC(=O)C1N(c2cccnc2)C(=O)C2C(C(=O)Nc3ccccc3)C3(C)C=CC21O3` (stereo unspecified), the cytotoxicity is -15.4% (inactive).

Consider `COc1ccc(N2CC(O)=C(c3nc4ccccc4s3)C2=N)c(OC)c1`, for which the cytotoxicity was 11.5% (inactive). Then `Cc1ccccc1-c1nc(CS(=O)(=O)CC(=O)NCc2ccc3c(c2)OCO3)c(C)o1`, with 14.4% (inactive); and `CC(C)OC(=O)CSc1nnc(-c2ccc(Cl)cc2Cl)n1N`, with -9.9% (inactive); and `COc1ccc(CCNc2nnc(Sc3nnnn3-c3ccccc3)s2)cc1OC`, with 68.8% (active). For the compound `Cc1ccc(C(c2nnnn2C(C)(C)C)N(Cc2ccco2)Cc2cccs2)cc1` (stereo unspecified), the cytotoxicity was 1.5% (inactive). Then `COc1cc2nc(CC(C)C)n(NC(=O)c3ccccc3)c(=O)c2cc1OC`, with -0.2% (inactive); and `O=C(Nc1ccccc1C(=O)N1CCN(Cc2ccccc2)CC1)c1ccccn1`, with 8.7% (inactive); and `CC(=O)Nc1ccc(S(=O)(=O)N2CCN(c3cc(C)nc4ccccc34)CC2)cc1`, with -3.8% (inactive). Then `COc1ccc(C2NC(=O)NC(C)=C2C(=O)Nc2cc(C)ccc2C)cc1OC` (stereo unspecified), with 1.2% (inactive); and `CCOC(=O)c1cc2c(=O)n3cccc(C)c3nc2n(C)c1=N`, with 58.1% (active).

Consider `Cc1ccc2nc(NC3=NCN(Cc4ccc5c(c4)OCO5)CN3)nc(C)c2c1`, for which the cytotoxicity was 12.9% (inactive). In the case of `COc1ccc(C2c3c(-c4cc(Cl)c(C)cc4O)n[nH]c3C(=O)N2Cc2cccnc2)cc1OC` (stereo unspecified), the cytotoxicity was 14.2% (inactive). Then `CCOC(=O)C1CCCN(C(=O)c2ccc3c(c2)NC(=O)C(N2CCOCC2)S3)C1` (stereo unspecified), with -2.6% (inactive); and `COc1cc(C2C(C#N)=C(C)NC3=C2C(=O)c2ccccc23)cc(OC)c1OC` (stereo unspecified), with 80.3% (active); and `COc1ccc(C(N)=O)cc1N`, with -1% (inactive).

As for `COCCN1Cc2c(sc(C)c2C)N(C(=O)c2ccccc2)C1`, the cytotoxicity is 5.6% (inactive). Then `O=C(OCc1ccccc1Cl)c1ccc(-n2cnnc2)cc1`, with -8% (inactive); and `O=C(CN(C(=O)Cn1nnc(-c2cccs2)n1)c1cnc2ccccc2c1)NCC1CCCO1` (stereo unspecified), with -3.6% (inactive). Then `Cc1ccc(Nc2nc(CSc3nnnn3-c3ccccc3)cc(=O)[nH]2)cc1`, with 23.4% (inactive); and `CC1CCCCN1S(=O)(=O)c1ccc(C(=O)Nc2nnc(-c3ccccc3Cl)o2)cc1` (stereo unspecified), with 56.7% (active); and `CCOC(=O)c1cc(NC(=O)c2ccoc2C)cc(C(=O)OCC)c1`, with 15.5% (inactive). Then `c1ccc(Nc2ccccc2Nc2ccccn2)nc1`, with -10.1% (inactive); and `CN(C)Cc1c(O)ccc2occ(C(=O)c3ccccc3)c12`, with 6.6% (inactive); and `CCOc1ccccc1Oc1coc2cc(O)ccc2c1=O`, with -11.5% (inactive).

With `Cc1ccccc1-c1nn2c(-c3ccccc3)nnc2s1`, the cytotoxicity was 11.2% (inactive). Then `c1ccc2nc3c(nc2c1)sc1nc2ccccc2n13`, with -4% (inactive); and `CCN1CCN(c2ncc(C(=O)Nc3cc(Cl)c(OC)cc3OC)c3ccccc23)CC1`, with 11.7% (inactive); and `O=S(=O)(Nc1cccc(-c2nc3cccnc3s2)c1)c1ccc2c(c1)OCCO2`, with 50.4% (active).
